# Reference: PMC4336329 (PLoS ONE, 2015)
# Out of some 310,000 compounds screened, about 14,000 (4.5%) showed an effect of 50% or more. The effect is printed as a negative number. Only a selection was taken, and strong results are over-represented in it overall.
# Target: human ether-à-go-go-related gene (hERG) potassium channel (human, UniProt Q12809)
# Assay: primary screen, population patch clamp on CHO cells stably expressing hERG; higher = less effect of the substance
# 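Further: peak tail current of the secondary pulse compared with the same well before compound.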
# Sequence of human ether-à-go-go-related gene (hERG) potassium channel (Q12809 whole entry, looked up): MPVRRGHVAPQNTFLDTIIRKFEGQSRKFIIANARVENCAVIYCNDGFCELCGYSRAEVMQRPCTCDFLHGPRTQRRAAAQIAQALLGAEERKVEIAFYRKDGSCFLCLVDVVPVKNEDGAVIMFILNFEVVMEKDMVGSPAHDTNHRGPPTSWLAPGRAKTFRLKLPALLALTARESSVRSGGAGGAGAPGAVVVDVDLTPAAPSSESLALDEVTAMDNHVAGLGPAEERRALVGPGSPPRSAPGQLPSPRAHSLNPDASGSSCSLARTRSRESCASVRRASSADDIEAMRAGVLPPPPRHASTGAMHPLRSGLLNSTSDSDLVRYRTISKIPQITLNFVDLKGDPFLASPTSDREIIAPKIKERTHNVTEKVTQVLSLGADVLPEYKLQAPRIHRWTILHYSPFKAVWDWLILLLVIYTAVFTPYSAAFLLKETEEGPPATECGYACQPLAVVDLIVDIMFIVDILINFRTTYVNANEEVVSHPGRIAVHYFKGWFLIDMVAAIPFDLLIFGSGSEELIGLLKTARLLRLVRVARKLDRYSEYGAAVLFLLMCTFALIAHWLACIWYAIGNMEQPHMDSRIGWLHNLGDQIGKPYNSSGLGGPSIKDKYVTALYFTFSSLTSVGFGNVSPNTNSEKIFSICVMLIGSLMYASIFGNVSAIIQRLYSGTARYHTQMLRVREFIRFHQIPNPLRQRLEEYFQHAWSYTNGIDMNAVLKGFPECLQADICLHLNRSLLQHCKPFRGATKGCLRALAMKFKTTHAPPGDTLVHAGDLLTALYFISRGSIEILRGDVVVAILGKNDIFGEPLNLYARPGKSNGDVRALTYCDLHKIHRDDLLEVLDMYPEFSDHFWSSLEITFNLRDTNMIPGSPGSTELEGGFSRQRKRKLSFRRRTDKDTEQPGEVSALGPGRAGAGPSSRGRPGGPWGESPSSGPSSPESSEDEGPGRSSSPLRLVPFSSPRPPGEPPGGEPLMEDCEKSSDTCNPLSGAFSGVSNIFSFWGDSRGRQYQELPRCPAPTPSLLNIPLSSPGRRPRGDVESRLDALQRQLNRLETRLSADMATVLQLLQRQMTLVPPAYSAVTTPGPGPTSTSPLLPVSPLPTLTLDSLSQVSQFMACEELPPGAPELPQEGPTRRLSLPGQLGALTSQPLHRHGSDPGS
row,Compound,"hERG current change (%, negative = inhibition) at 10uM"
1,Cc1[nH]n(-c2ccccc2)c(=O)c1/C=N/N1C(=O)c2cccc3cccc(c23)C1=O,3.73%
2,C=CCNC(=O)C(C(=O)OCC)C1CCCCC1 (centres unmarked),-53.3%
3,COc1ccc(CC(=O)Nc2c(C(N)=O)oc3ccccc23)cc1OC,11.4%
4,CCn1c2ccccc2c2cc(NC(=O)c3cccc(OC)c3)ccc21,13.9%
5,CC(C)(C)c1nc2c(Br)cc(Br)cc2c(=O)o1,18.9%
6,O=S(=O)(c1cccc(S(=O)(=O)N2CCC(n3nnc4ccccc43)CC2)c1)N1CCCCC1,-55.7%
7,CCC(=O)N1CCN(CCN=CC2=C(O)CC(c3ccc(OC)cc3)CC2=O)CC1 (centres unmarked),5.11%
8,N#CCSc1nnc(C2CCCCC2)n1-c1ccccc1,4.45%
9,CN(CC(=O)Nc1ccc(SC(F)F)cc1)C1CCCCC1,-70%
10,COc1ccc(C)cc1S(=O)(=O)N1CCN(C/C=C/c2ccccc2)CC1,-23.8%
11,COc1ccc(Oc2nccc(OC)c2C#N)cc1,-0.188%
12,CCOC(=O)c1c[nH]c2c(C)ccc(Cl)c2c1=O,20.9%
13,CC(C)CC(=O)NC1(C(F)(F)F)C(=O)Nc2c1c(=O)n(C)c(=O)n2C (centres unmarked),10.5%
14,COCC(=O)N1CCN(c2ccc([N+](=O)[O-])cc2)CC1,-62.7%
15,O=C(COC(=O)CNC(=O)c1ccccc1F)Nc1ncc(Cl)cc1Cl,-3.8%
16,Clc1ccc2nc(C3CCN(Cc4ccccc4)CC3)[nH]c2c1,-73.4%
17,CCOc1ncccc1C(=O)Nc1cccc(-c2nnc3n2CCCCC3)c1,-19.6%
18,Cc1ccc(C(=O)N/C(=C\c2ccc3c(c2)OCO3)C(=O)Nc2ccc(C(=O)O)cc2)cc1,17.9%
19,O=[N+]([O-])c1cccc(-c2ccc(SCc3ccccn3)nn2)c1,-6.25%
20,Cc1cc(C)n(-c2nc(SCC(=O)O)c3c4c(sc3n2)CCCC4)n1,6.68%

row,Compound,"hERG current change (%, negative = inhibition) at 10uM"
1,Cc1cc(C)c(C)c(S(=O)(=O)NCC(=O)N2CCCC2)c1C,7.49%
2,CCCCN(C)C(=O)C1CCN(Cc2ccc(OCc3ccccc3)cc2)CC1.O=C(O)C(=O)O,-73.4%
3,CCc1cc(=O)oc2cc(C)cc(OCC(=O)NCc3ccccn3)c12,-40%
4,Cc1cccc(-n2cnc3cc(C(=O)N4CCCCC4)ccc32)c1,-21.3%
5,COCCCn1cnc2c(c1=O)c1nc3ccccc3nc1n2-c1ccc(C)cc1,-37%
6,O=C(COc1ccccc1Cl)NCCNC(=O)c1cccnc1,-3.71%
7,Cc1nnc(SCc2ccccc2)n1CC1CCCO1 (centres unmarked),11.9%
8,COc1ccc(-n2cnc3cc(C(=O)NCCN4CCOCC4)ccc32)cc1,-23.8%
9,O=C(c1cccc(-n2cnnn2)c1)N1CCOCC1,-8.49%
10,Cc1ccccc1Nc1ncnc2c1cnn2C,4.92%
11,CCOc1cc(C(=O)N2CCC(CC3CC(c4ccc(Cl)cc4)=NO3)(C(=O)NCC3CCCCC3)CC2)cc(OCC)c1OCC (centres unmarked),1.25%
12,CC[C@@H](C)[C@H](NC(=O)OC(C)(C)C)c1nnc(S(=O)(=O)Cc2cc(C)ccc2C)o1,4.09%
13,O=C(O)Cc1ccc(C(=O)c2cccs2)s1,11.8%
14,O=C(NCCCN1CCOCC1)c1ccc(Sc2ccccc2Cl)c([N+](=O)[O-])c1,-22.7%
15,COc1ccc(Cn2c(C)nnc2-c2cnn(C)c2N)cc1,14.8%
16,O=C(O)c1cn(Cc2ccccc2)c2ccc(Cl)cc2c1=O,-76.3%
17,CN(C)CCNC(=O)C(=O)Nc1ccc2c(c1)N(S(=O)(=O)c1cccs1)CCC2,-2.98%
18,N/C(=N\OC(=O)c1ccc(OCC(F)(F)F)nc1)c1ccc(Cl)cc1,19.5%
19,O=C(Nc1ccc(Cl)cc1)N1CCN(c2ncccn2)CC1,-13.2%
20,O=C(CCC(=O)N1CCSc2ccccc21)NCc1ccc(Cl)cc1,-33.8%

row,Compound,"hERG current change (%, negative = inhibition) at 10uM"
1,Cc1nn(-c2ccccc2)c2c1C(c1cccc([N+](=O)[O-])c1)N(c1ccccc1)C(=O)N2 (centres unmarked),11.1%
2,COc1ccc(-c2cc(C(F)(F)F)nc(SCC(=O)NCc3cccs3)n2)cc1OC,-3.84%
3,Cc1cccc(CCNCc2cc3cc(C)cc(C)c3[nH]c2=O)c1,-30.8%
4,CC1CCCCN1CCNC(=O)c1ccc2c(=O)n(Cc3ccc(Cl)cc3)c(=S)[nH]c2c1 (centres unmarked),-50.9%
5,CCOC(=O)N1CCC(N2CCN(c3cc(C)ccc3C)CC2)CC1,-51.2%
6,CCOC(=O)CNC(=S)N(CCCN1CCCC1)Cc1cccs1,-53.6%
7,O=C(Nc1cccc(C(=O)N2CCCC2)c1)c1ccccc1,2.2%
8,CCOc1ccc(S(=O)(=O)N2CCC(C(=O)NCc3ccccn3)CC2)cc1,-25.9%
9,CCn1c(CNC(=O)COc2ccc(C(C)C)cc2)nnc1SCC(=O)Nc1ccccc1C(C)C,-55.1%
10,O=C(Nc1ccccc1C(=O)NCCCN1CCOCC1)c1ccccc1,6.8%
11,CC(C)(CN1CCNCC1)NS(=O)(=O)c1ccc(Cl)cc1,-60.3%
12,COc1cccc(C2c3[nH]c4ccccc4c3C[C@H]3C(=O)N(CCCO)CC(=O)N23)c1OC (some centres unmarked),-6.83%
13,N#Cc1ccc(N2CCN(C(=O)c3cccs3)CC2)c(F)c1,-55.7%
14,CCOC(=O)C1=C(c2ccccc2)Nc2ncnn2C1c1ccccn1 (centres unmarked),13.6%
15,O=C(COC(=O)CNC(=O)c1cccc([N+](=O)[O-])c1)Nc1cccc(S(=O)(=O)N2CCCCC2)c1,-30.8%
16,CCCNC(=O)c1cc(S(=O)(=O)N2CCc3ccccc32)cn1C,-0.715%
17,O=C(O)COCC(=O)N1CCc2c([nH]c3ccccc23)C1C(F)(F)F (centres unmarked),2.14%
18,CCn1c(CNC(=O)c2cccs2)nnc1SCC(=O)Nc1ccc(Cl)cc1,-57.5%
19,CCCC(=O)c1cc(F)c(N2CCN(S(=O)(=O)c3ccccc3)CC2)cc1C,13.2%
